This is one part of a sample in which hits are shown more often than they occur.
Dicer inh: inhibitors of Dicer pre-microRNA processing, primary screen, biochemical, cat-ELCCA, chemiluminescence | 47,000 compounds, 6% hits | AID 1347074, 2019 | Endoribonuclease Dicer (Homo sapiens), Q9UPY3 | z-score at 25 µM | cat-ELCCA pre-miR-21 Dicer processing; hits give high values; in the data active means z-score above about 3, passing the limit was not always enough;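 further: higher signal means more uncleaved substrate so more Dicer inhibition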
Each line names hits and unclear results; the compound was inactive in the other large screens.

Cc1ccc(N=Nc2c(C)[nH]n(-c3ccccc3)c2=O)c(C)c1	none
O=C(CSc1nccc(-c2cccs2)n1)N1CCc2c([nH]c3ccccc23)C1C(F)(F)F (centres undefined)	Dicer inh 3.3
COc1ccc(-c2coc3cc(OCc4ccc(Br)cc4)cc(O)c3c2=O)cc1OC	Dicer inh 3.9
CCCN1C(=O)C(O)(CC(=O)c2c(C)n[nH]c2C)c2cc(Br)ccc21 (centres undefined)	Dicer inh 3.2
CC(C)c1ccc(C2/C(=C(/O)c3ccc(F)cc3)C(=O)C(=O)N2c2nncs2)cc1 (centres undefined)	none
Cc1cc(C)n(-c2ccccc2)c2nn(-c3ccccc3)c(=O)c1-2	none
Cc1ccccc1-c1nc(C2CCCCC2)no1	none
CCCC[C@@]1(C2CCCC2)Cc2cc(OCC(=O)O)c(Cl)c(Cl)c2C1=O	Dicer inh 4
CNC(=O)NCc1c(F)cccc1Cl	none
C=CCN(CC=C)S(=O)(=O)c1ccc(C(=O)N2CCCC2)cc1	none
CCOC(=O)NC(=S)Nc1ccc(C(C)(C)C)cc1NC(=S)NC(=O)OCC	none
Fc1ccc(-c2cc3ncc4c(n3n2)-c2ccccc2OC4)cc1	none
Cc1cc(C)cc(NC(=O)Nc2cc(C(C)(C)C)nn2C)c1	none
CCOC(=O)c1cc(NC(C)=O)ccc1Oc1cncc(Cl)c1	none
O=C1Nc2ccc(Br)cc2/C1=N/N=C/c1ccncc1	none
O=C(NCc1ccco1)C1CC(c2ccc(Cl)cc2)=NO1 (centres undefined)	none
O=C(Nc1nc2ccccc2c(=O)s1)c1ccc([N+](=O)[O-])cc1	none
Cc1ccc(C(=O)CC2(O)C(=O)N(Cc3ccccc3)c3ccc(Cl)cc32)cc1 (centres undefined)	none
Clc1ccccc1CN1CCN(CC2CC3C=CC2C3)CC1 (centres undefined)	none
CC(C)(C)c1ccc2c(c1)CN(c1cccc(C(=O)O)c1)CO2	none
CN(/N=C/c1ccc(O)cc1O)c1ncc(Cl)cc1C(F)(F)F	Dicer inh 12
CN(C)/C=C/C(=O)c1csc2ccccc12	Dicer inh 3.53
Cc1cc(C)c2c(c1)-c1cc(C)nn1C(c1ccc(N3CCOCC3)cc1)N2 (centres undefined)	none
COc1ccc(OC)c(C2C(C#N)=C3N=C(N)c4ccccc4N3C3=C2C(=O)CC(C)(C)C3)c1 (centres undefined)	Dicer inh 4.8
Cc1cc(O)c2c(c1)C(=O)c1cc(O)cc(O)c1C2=O	none
C=CC(=C)CC(NC)c1ccccc1 (centres undefined)	none
Nc1nonc1-c1nc2ccccc2n1CC(=O)Nc1ccc(F)cc1	none
COc1cccc(N2C(=O)C3ON(c4ccccc4)C(c4ccccc4O)C3C2=O)c1 (centres undefined)	Dicer inh 3.9
COc1ccc(-c2oc3ncnc(NCCCn4ccnc4)c3c2-c2ccc(OC)cc2)cc1	none
CCc1oc(C(=O)O)cc1CN(CC)CC	none
Cn1c2c(c(=O)[nH]c1=O)C(c1ccsc1)C1=C(N2)c2ccccc2C1=O (centres undefined)	none
Clc1ccc(Nc2nc(-c3ccncc3)nc3ccccc23)cc1	Dicer inh 4
O=C(O)CN1C(=O)c2cccc3cc([N+](=O)[O-])cc(c23)C1=O	none
Cc1cccc(-c2nc3n(n2)C(c2ccc(O)cc2)C2=C(CCCC2=O)N3)c1 (centres undefined)	none
O=C(O)Cc1ccc2c3c(cccc13)CC2	none
O=S(=O)(NNS(=O)(=O)c1ccc(-c2ccccn2)s1)c1ccc(Cl)cc1	none
COc1cccc(C2C3=C(Nc4c2c(=O)n(C)c(=O)n4C)c2ccccc2C3=O)c1 (centres undefined)	none
COc1ccc(-c2cc(-c3ccccc3O)[nH]n2)cc1OC	Dicer inh 5
CC1(C)CC(=O)C2=C(C1)Nc1ccccc1NC2c1ccccc1Cl (centres undefined)	none
O=c1c(-c2ccccc2)coc2c(CN3CCCCC3)c(O)ccc12	none
COc1cc(C2Oc3c(OC)cccc3C3CC(c4ccccc4O)=NN32)ccc1O (centres undefined)	none
O=c1[nH]c2ccccc2c(O)c1-c1ccccc1	none
CSc1ccc(C2Nc3ccc(C)cc3-c3cc(C)nn32)cc1 (centres undefined)	none
COC(=O)c1cc(OC)c(OC)cc1NS(=O)(=O)c1c(Cl)cc(Cl)cc1Cl	none
NS(=O)(=O)c1ccc(Cl)cc1Sc1ccccc1C(=O)O	none
Cc1cccc(OCC(O)Cn2cnc3ccccc32)c1 (centres undefined)	Dicer inh 3.7
CCOCCOC(=O)C1=C(C)NC2=C(C(=O)CC(C)(C)C2)C1c1cccc(O)c1 (centres undefined)	none
CCCCC#Cc1ccc(C(=O)N/N=C/c2ccccc2)o1	none
O=C(c1cccs1)n1c2ccc(F)cc2c2nc3ccccc3nc21	none
CCOC(=O)c1cnc2c(C)cc(C)cc2c1Nc1ccc(N(C)C)cc1	none
O=C(Nc1cncc(C#Cc2ccccc2)c1)Nc1ccccc1Cl	none
CCCn1c(NCc2nc3ccccc3n2C)nc2ccccc21	none
COc1ccc(O)c(C2=NN3C(C2)c2ccccc2OC3c2ccsc2)c1 (centres undefined)	Dicer inh 5.5
CCOc1cc(C2c3c(oc4ccccc4c3=O)C(=O)N2c2ccccn2)ccc1O (centres undefined)	none
COc1ccc2c(c1)C(=O)/C(=C/c1ccccc1)CC2	none
COc1ccc(C2c3c(n(C)c(=O)n(C)c3=O)N=C3c4ccccc4C(=O)C32)cc1OC (centres undefined)	none
Nc1ccc(O)c(-c2nc3ccc(N)cc3s2)c1	none
O=C(CC1(O)C(=O)Nc2ccc(Cl)cc21)c1ccccc1 (centres undefined)	none
Cc1cc2n(n1)C(c1sccc1C)Nc1ccccc1-2 (centres undefined)	none
Cc1cc(-c2nn(C)c(=O)c3ccccc23)cc(C)c1OS(=O)(=O)c1ccccc1OC(F)(F)F	none
Cc1ccc2nc(Cc3ccc4nc(N)sc4c3)oc2c1	Dicer inh 4.7
Cc1cc2ncc(-c3ccnc(SCC(=O)c4ccc(Cl)cc4)n3)c(C)n2n1	none
COC(=O)c1ccc(/C=C/c2onc(C)c2[N+](=O)[O-])cc1	none
CCOC(=O)c1c[nH]c2c(C)cc(Cl)cc2c1=O	none
O=[N+]([O-])c1cc(-c2cnc3ccccc3n2)ccc1Sc1ccc(Cl)cc1	none
O=C1CCCN=C(Nc2cccc(F)c2)S1	none
COc1ccc2cc(C(=O)/C=C/N(C)C)ccc2c1	none
Cc1cc2c(NS(=O)(=O)c3cn(C)cn3)cccc2nn1	none
COc1ccccc1NC(=O)NC(N)=O	none
O=C(Nc1cccc2cccnc12)c1cccs1	none
O=S(=O)(c1ccc(-c2nc(-c3ccc(Cl)cc3)cs2)cc1)N1CCOCC1	none
Cc1nnc(SCC2=NN(c3nc4ccccc4[nH]3)C(=O)C2)s1	Dicer inh 3.2
CN1C(=O)c2cccc3cc([N+](=O)[O-])cc(c23)C1=O	none
Cc1ccc(O)c(-c2cc(C(F)(F)C(F)F)on2)c1	none
C=CCN(C(=O)c1cccc(Cl)c1)c1ccccc1C(=O)NCC(=O)OCC	none
C=CCNC(=S)NNC(=O)CNC(=O)OC(C)(C)C	none
Cc1ccc(OC(C)CC(=O)O)c([N+](=O)[O-])c1 (centres undefined)	Dicer inh 3.11
C#CCC1(c2ccccc2)C(=O)c2ccccc2C1=O	none
Cc1cc(C(C)(C)C)ccc1NC(=O)CSCC(=O)O	none
CC1(C)CC(=O)C2=C(C1)Nc1nc(SCc3ccccc3)[nH]c(=O)c1C2c1ccc2c(c1)OCO2 (centres undefined)	none
COC(=O)c1ccc2c(c1)N(C)S(=O)(=O)c1cnc(SCC(=O)Nc3ccccc3)nc1-2	Dicer inh 5
C=CCc1ccc(OC(C)C(=O)Nc2sc3c(c2C(N)=O)CCC3)c(OC)c1 (centres undefined)	none
O=C(NCc1ccncc1)c1cc2n(n1)C(C(F)(F)F)CC(c1ccco1)N2 (centres undefined)	none
CCOC(=O)c1cc(-c2cccs2)no1	none
COCCCN1CN=C(NS(=O)(=O)c2ccc(C)cc2)NC1	none
CSC1=NC=C(C#N)C2=NC(c3c(F)cccc3Cl)NN12 (centres undefined)	none

From PubChem BioAssay
